Assay outcomes from PubChem.
POLI inh – blocks human DNA polymerase iota activity; Pol iota fluorescent replication assay, 10 min; Potency, µM (series often up to 115 µM), actives largely listed as inhibitors; 390,000 compounds, 1% hits
Target sequence (Q9UNA4 whole entry, looked up): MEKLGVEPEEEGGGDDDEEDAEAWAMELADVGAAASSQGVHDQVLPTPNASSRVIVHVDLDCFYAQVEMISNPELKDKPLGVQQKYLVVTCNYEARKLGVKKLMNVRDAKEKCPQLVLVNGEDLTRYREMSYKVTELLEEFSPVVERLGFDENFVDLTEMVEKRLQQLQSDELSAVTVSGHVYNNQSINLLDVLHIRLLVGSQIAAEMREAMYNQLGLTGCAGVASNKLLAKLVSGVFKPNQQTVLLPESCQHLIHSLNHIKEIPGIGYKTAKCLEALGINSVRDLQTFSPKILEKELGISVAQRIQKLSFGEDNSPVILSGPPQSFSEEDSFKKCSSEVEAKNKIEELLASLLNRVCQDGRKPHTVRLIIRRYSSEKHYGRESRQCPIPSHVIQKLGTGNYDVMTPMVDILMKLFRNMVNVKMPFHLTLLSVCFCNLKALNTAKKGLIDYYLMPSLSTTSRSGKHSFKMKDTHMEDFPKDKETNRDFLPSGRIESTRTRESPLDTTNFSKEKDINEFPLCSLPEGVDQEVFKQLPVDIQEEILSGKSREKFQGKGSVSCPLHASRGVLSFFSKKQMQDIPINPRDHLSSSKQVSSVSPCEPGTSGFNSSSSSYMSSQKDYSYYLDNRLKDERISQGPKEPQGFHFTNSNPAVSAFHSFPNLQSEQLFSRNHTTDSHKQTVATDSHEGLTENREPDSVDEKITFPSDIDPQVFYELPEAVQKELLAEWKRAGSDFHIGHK
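Fluorescent replication assay read twice, at 0 min and 10 min after adding 50 nM (final) substrate. Enzyme (10 nM) and compounds were first incubated 15 min at room temperature; enzyme-free buffer wells were negative controls.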
L3MBTL1 inh-1 – inhibitors of human L3MBTL1; Q9Y468; AlphaScreen L3MBTL1–H3K9me1 peptide binding; 230,000 compounds, 0.66% hits; Potency, µM (titrated, usually from 57.1 µM), most hits filed as inhibitors; further: nearly all actives have a fitted effect of over 60% in size
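AlphaScreen proximity signal between nickel-chelate acceptor and streptavidin donor beads (final 10 ug/mL) reports binding of 50 nM L3MBTL1 to 75 nM biotin-H3 K9me1 peptide; complex incubated with compounds 30 min at room temperature; cefsulodin titration as control.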
WRN inhibitor – inhibitors of human WRN helicase | WRN helicase unwinding, fluorescent forked duplex, kinetic | Potency, µM (top dose mostly 114 µM), usual class: inhibitors | 360,000 compounds, 0.46% hits | AID 651768; further: nearly all actives have a fitted effect of over 55% in size
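Screening of the MLSMR collection measured strand separation of a quenched forked DNA duplex (100 nM) by 20 nM WRN with 2 mM ATP, all final. Compounds were preincubated with enzyme 15 min at room temperature.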
Pol eta inh-1 – inhibitors of human DNA polymerase eta | 390,000 compounds, 1.2% hits | Q9Y253 | AID 588591 | Potency, µM (highest dose often 114 µM), hits mostly inhibitors | recombinant Pol eta, fluorescent DNA replication assay
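Pol eta at 10 nM preincubated with compounds 15 min at room temperature; reaction started with fluorescent substrate (50 nM final) and read kinetically at 0 and 10 min.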
Pol kappa inh-1 – DNA polymerase kappa (human) inhibition. Potency, µM (titrated, usually from 107 µM), hits mostly inhibitors. AID 588579. purified Pol kappa, fluorescent DNA synthesis assay, 10 min. Q9UBT6. 400,000 compounds, 0.53% hits
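First, compounds were pin-transferred onto 10 nM Pol kappa. After 15 min at room temperature, substrate was added to 50 nM final. Fluorescence was then measured kinetically at 0 and 10 min.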
POLB inh – inhibitors of human DNA polymerase beta; Pol beta primer extension/strand displacement, fluorescence kinetic; Potency, µM (series often up to 114 µM), actives largely listed as inhibitors; 340,000 compounds, 1.3% hits; AID 485314
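10 nM enzyme + cpd, 15 min RT; start with substrate 50 nM final; read 0 min and after 10 min RT. Corrected, normalized data; 4-parameter Hill curve fit.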
L3MBTL1 inh-2 – validation of human L3MBTL1 methyl-lysine binding inhibitors. shares compounds with L3MBTL1 inh-1. L3MBTL1 methyl-lysine binding inhibition, biochemical qHTS. Potency, µM, actives largely listed as inhibitors. 500 compounds, 91% hits; further: nearly all actives have a fitted effect of over 70% in size
AlphaScreen ctr2 – AlphaScreen signal inhibition, L3MBTL1 hit counter-screen; shares compounds with L3MBTL1 inh-1; AlphaScreen counterscreen, signal inhibition; Potency, µM (highest dose often 57.1 µM), most hits filed as inhibitors; 500 tested, under 10 active
TbPGK inh – TbPGK inhibition, hit validation. AID 686980. Potency, µM (doses to about 57.5 µM), usual class: inhibitors. TbPGK coupled GAPDH assay, Kinase-Glo luminescence. 500 compounds, 79% hits. shares compounds with Pol kappa inh-1; further: nearly all actives have a fitted effect of over 65% in size
POLI cherry-pick – Inhibitors of human DNA polymerase iota, confirmation | shares compounds with Pol kappa inh-1 | Pol iota primer extension, TAMRA/BHQ fluorescence | Potency, µM, actives largely listed as inhibitors | 1,500 compounds, 77% hits | AID 720496
Pol kappa inh-2 – confirmation of human DNA polymerase kappa inhibitors. purified Pol-kappa, fluorescent strand-displacement substrate. 920 compounds, 76% hits. AID 720501. Potency, µM, actives largely listed as inhibitors. shares compounds with Pol eta inh-1
Pol eta inh-2 – Pol eta (human) inhibition, cherry-pick confirmation; Pol eta primer extension, TAMRA/BHQ fluorescence, 10 min; Potency, µM, most hits filed as inhibitors; 2,600 compounds, 64% hits; shares compounds with Pol eta inh-1; AID 720502
Hits are given with their value; 0 = inactive; ? = inconclusive; - = no result shown; [ ] = another dose, or the depositor's remark. Compounds with a hit are over-represented: about 2.5% of the library has one in this group of screens. The call rests on the fitted dose curve; in most records, active means well fitted curve in the direction sought with a large enough effect; inconclusive means small, poorly fitted or top-dose-only effect, or another doubt; inactive means no such curve, though single readings can be large; an effect the other way counts as inactive or inconclusive.

SMILES	POLI inh	L3MBTL1 inh-1	WRN inhibitor	Pol eta inh-1	Pol kappa inh-1	POLB inh	L3MBTL1 inh-2	AlphaScreen ctr2	POLI cherry-pick	Pol eta inh-2	others
O=C1NC(=O)/C(=C/c2ccc(-c3cc(C(=O)O)ccc3Cl)o2)S1	39.8µM	7.08µM	0[11.6 µM]	20µM	56.2µM	31.6µM	8.44	0	-	?
N#C/C(=C\c1ccc2c(c1)OCO2)C(N)=S	?	0	0	0	0	0	-	-	-	-
O=C(OC(C(=O)NCc1ccccc1)c1ccccc1)c1ccco1 (stereo not given)	0	-	0	0	0	0	-	-	-	-
CCc1ccc(Nc2nn(-c3ccc(OC(F)(F)F)cc3)nc2C(C)=O)cc1	0	-	-	0	0	0	-	-	-	-
C=CCNC(=O)CC1C(=O)NCCN1Cc1ccc(-c2ccccc2)cc1 (stereo not given)	0	0	0	0	0	0	-	-	-	-
O=C(/C=C/c1ccco1)Nc1scc(-c2ccccc2)c1C(=O)O	28.2µM	25.1µM	?	20µM	79.4µM	0	2.67	0	37.7	26.9
COc1ccc(N/N=C(/C#N)S(=O)(=O)C(C)(C)C)cc1	0	-	0	0	0	0	-	-	-	-
O=C1CC(NS(=O)(=O)c2cccs2)CN1c1ccc(F)cc1 (stereo not given)	0	0	0	0	0	-	-	-	-	-
O=C(/C=C/c1ccc(O)c(O)c1)OC1C(O)CC(OC(=O)/C=C/c2ccc(O)c(O)c2)(C(=O)O)CC1O (stereo not given)	5.01µM	1µM	0	?	?	1.41µM	0.0752	0	23.8	-
Cc1ccc(/C=C/C(=O)NCc2ccccn2)o1	15.8µM	31.6µM	50.1µM	3.16µM	44.7µM	17.8µM	7.52	0	18.9	26.9	Pol kappa inh-2=15
O=C(O)CCCN1C(=O)/C(=C\c2ccc(-c3nc4ccccc4s3)o2)SC1=S	?	3.55µM	0[11.6 µM]	15.8µM	?	15.8µM	4.23	?	-	33.8	TbPGK inh=?
O=C(Nc1ccc2nc(-c3ccco3)c(-c3ccco3)nc2c1)N1CCN(c2ccccn2)CC1	3.16µM	3.16µM	17.8µM	3.16µM	28.2µM	1.58µM	2.99	0	-	?
O=C(c1ccc(C(F)(F)F)cc1)C1CCCN(C(=O)CCc2cnccn2)C1 (stereo not given)	0	0	0	0	0	0	-	-	-	-
Cc1ccc(C(=O)N2CCCCC2)cc1NC(=O)c1nsc2ccccc12	0	-	-	0	0	?	-	-	-	-
CCn1c(SC(C)C(=O)O)nc2sc3c(c2c1=O)CCC3 (stereo not given)	?	28.2µM	56.2µM	3.55µM	25.1µM	8.91µM	3.36	0	75.2	23.9
CC(=O)Oc1ccc2c(=O)c(Oc3ccccc3)coc2c1OC(C)=O	12.6µM	14.1µM	?	6.31µM	14.1µM	10µM	9.47	0	-	?
CC(CCc1ccco1)NC(=O)c1cccc2c1C(=O)N(C1CCCCC1)C2 (stereo not given)	0	-	0	0	0	?	-	-	-	-
COC(=O)CSc1snnc1-c1ccc(F)cc1	0	-	0	0	0	0	-	-	-	-
O=C1NN(c2ccccc2)C(=O)/C1=C/c1ccc(-c2ccc(C(=O)O)cc2)o1	3.55µM	12.6µM	50.1µM	7.08µM	17.8µM	?	2.99	?	23.8	26.9
COCCN(C(=O)COC(=O)Cc1coc2cc(C)ccc12)c1c(N)n(Cc2ccccc2)c(=O)[nH]c1=O	35.5µM	25.1µM	?	20µM	?	-	26.7	0	-	60.1
